Assay outcomes (PubChem BioAssay)
Most compounds without a hit are left out; they make up all but 2.8% or so of the library.
DRD3 antagonist: antagonists of human D3 dopamine receptor. actives 2.5% (n = 360,000). D3R cells, DiscoveRx beta-arrestin luminescence, antagonist mode; hits give low values. P35462. AID 652054. max response, negative = inhibition, %; in the data active = max response below about -50%; inconclusive = no clear call, values can overlap the other calls; note: % is set by controls: 0 for no effect and ±100 for the full control effect
Target sequence (P35462 whole entry, looked up): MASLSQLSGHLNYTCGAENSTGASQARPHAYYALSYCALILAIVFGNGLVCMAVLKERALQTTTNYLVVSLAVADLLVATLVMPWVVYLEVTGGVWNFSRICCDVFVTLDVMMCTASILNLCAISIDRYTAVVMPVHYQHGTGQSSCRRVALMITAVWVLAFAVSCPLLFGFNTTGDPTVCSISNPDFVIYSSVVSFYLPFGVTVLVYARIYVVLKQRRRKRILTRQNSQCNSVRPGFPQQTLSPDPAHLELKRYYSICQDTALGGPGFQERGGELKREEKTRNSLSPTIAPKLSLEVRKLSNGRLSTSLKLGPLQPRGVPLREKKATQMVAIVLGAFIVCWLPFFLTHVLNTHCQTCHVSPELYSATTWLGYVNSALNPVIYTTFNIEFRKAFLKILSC
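Cells plated overnight at 1500 cells/well, then exposed to library compounds with dopamine controls for 90 minutes at 37 degrees C. DiscoveRx reagent added for 30–60 minutes at room temperature; luminescence read, quantitative HTS format.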
B2AR arrestin: beta2AR (human) beta-arrestin recruitment activity | beta-arrestin recruitment to beta2AR, cell-based reporter | Potency, µM (series often up to 46.1 µM), for inactives: at the top dose activation, hits mostly activators | actives 0.02% (n = 330,000) | AID 492947; active = well fitted activation curve with a large enough effect; inconclusive = small, poorly fitted or top-dose-only effect;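 note: potency is the fitted concentration of half-maximal effect; 0% = DMSO controls and full agonism = EC100 isoproterenol or metaproterenol; nearly all actives have a fitted effect of over 65% in size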
Giardia killer: Giardia lamblia killing; Giardia lamblia trophozoite viability; actives 0.15% (n = 340,000); activity change, % at 7.66 µM, hits read low; AID 540267; in the data active = activity change below about -80%; inconclusive = between about -30% and that limit;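 note: parasites exposed to compound for two days anaerobically before the ATP read; % is set by controls: 0 for no effect and ±100 for the full control effect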
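Media and compound were dispensed first, then trophozoites at 100 cells/well; plates sat 48 hrs at 37 deg C without oxygen before ATP luminescence reagent was added and read after 15-30 min at room temperature.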
DRD3 agonist: D3 dopamine receptor (human) agonism. AID 652048. P35462. D3R DiscoveRx beta-arrestin cells, luminescence, 90 min. actives 0.58% (n = 410,000). max activation, %; in the data active = max activation above about 30%; note: 0% is about no effect
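Agonist mode: compounds and dopamine controls were applied to plated cells for 90 min at 37 degrees C after an overnight attachment at 1500 cells/well. Luminescent read-out followed 30 - 60 minutes at room temperature with DiscoveRx detection reagent.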
* = called active by the depositor; ? = inconclusive; . = no result given.

SMILES	DRD3 antagonist	B2AR arrestin	Giardia killer	DRD3 agonist
O=S(=O)(Nc1ccc2c(c1)nc1n2CCN(Cc2ccccc2)C1)c1ccc(F)cc1	-7.8	-1.0%	13.8	-0.9
Cc1ccc(C(=O)O)cc1N1CCCC1=O	-50.8*	-0.2%	2.4	-4.9
CCN1CCN(CCn2c(=S)[nH]c3ccccc3c2=O)CC1	-61.7*	0.0%	0.0	1.2
CN(Cc1nc(-c2ccccc2)no1)C(=O)c1ccc2c(c1)OCO2	-50.2*	0.4%	-11.5	-7.3
CCc1ccccc1NC(=O)CSc1nc2c(oc3ccccc32)c(=O)n1C	.	.	.	7.9
O=C(CN1CCN(c2ccc(O)cc2)CC1)Nc1ccc2c(c1)OCCO2	4.1	0.0%	3.3	30.2*
CCc1ccc(CN2CCN(C(=O)c3cccc(OC)c3OC)CC2)cc1	-57.4*	-0.2%	10.7	1.6
Cc1ccc(C(=O)CSc2n[nH]c(-c3ccco3)n2)cc1C	-18.9	-0.2%	5.9	-3.9
CCN1CCN(Cc2ccc(NC(=O)c3cc(NC(=O)c4ccno4)cc(OC)c3)cc2C(F)(F)F)CC1	3.4	-0.2%	12.2	-3.1
Cc1cc(Br)ccc1OCCCCN1CCC(C)CC1	-75.7*	-0.4%	-7.9	-27.2
Cc1ccc(S(=O)(=O)c2ccc([N+](=O)[O-])o2)cc1	-111.1*	.	19.9	-37.7
CC1CCCCC1NC(=O)CCC(=O)N1CCOc2ccc(Cl)cc21 (stereo unspecified)	-53.4*	-0.1%	-21.4	-19.6
CSc1ccccc1NC(=O)COc1ccc(Cl)cc1Cl	-14.3	0.1%	29.9	8.7
CC[C@H](C)C(C(=O)N1CCN(C(=O)OC(C)(C)C)CC1)n1cc(C(Cc2ccc(O)cc2)NC(=O)OC(C)(C)C)nn1 (stereo partly specified)	72.8	-0.3%	-26.8	52.3*
CC1(C)N=C(N)N=C(N)N1c1ccc(OCC(=O)Nc2ccccc2)c(Cl)c1	-62.0*	.	.	-6.2
Cc1ccc(S(=O)(=O)N/N=C/c2ccc3nccnc3c2)cc1	?	-0.4%	3.2	51.8*
CCN(C(=O)Cn1cnc2c1c(=O)n(C)c(=O)n2C)c1ccccc1C	.	.	.	3.8
CCCN1CCN(CCNC(=O)Nc2ccccc2OCC)CC1	.	.	.	-3.1
Cc1ccc2c(Sc3ccccc3)c(C(=O)NCc3ccccc3F)[nH]c2c1	.	.	.	1.2
COc1ccc(-c2ccccc2C2C3C=CCCC3(C)C(=O)N2Cc2ccccc2)cc1 (stereo unspecified)	.	.	11.5	.
COCCOC(=O)C1=C(C)NC(=O)NC1c1cn(-c2ccccc2)nc1-c1cccs1 (stereo unspecified)	7.9	-0.3%	-2.9	3.3
CCn1c(=O)n(-c2ccc(C)c(F)c2)c(=O)c2sc3ccccc3c21	.	.	.	-0.4
O=C(CCC1COc2ccccc2O1)Nc1ccc(Cl)cn1 (stereo unspecified)	-51.7*	-0.2%	15.5	0.4
COC(=O)c1ccc(CSc2nc3c(cnn3-c3ccc(F)cc3)c(=O)[nH]2)o1	27.3	0.0%	7.3	31.8*
CCCCNc1c(-c2ccc(-c3cccc(Cl)c3)cc2)nc2ccccn12	83.0	0.3%	-14.1	63.0*
SMILES	DRD3 antagonist	B2AR arrestin	Giardia killer	DRD3 agonist
COc1cc(CN2CCC(Cc3ccccc3)CC2)c([N+](=O)[O-])cc1OC	20.6	-1.1%	-7.0	-0.3
Cc1ccc2c(c1)N(Cc1ccccc1)C(=O)C(C)S2 (stereo unspecified)	-23.5	.	.	-7.8
O=C1CN(C(=O)COC(=O)c2ccccc2Br)c2ccccc2N1	-55.0*	-0.8%	-16.4	-16.8
COc1ccc(/C=N/OCC(=O)Nc2cc(C)on2)cc1OC	18.1	-0.2%	-0.7	30.3*
CCc1cccc(OCCn2ccnc2)c1	?	-1.2%	2.4	-7.3
O=C(c1cccs1)N1CCN(c2ccc(Cl)cc2)CC1	7.9	-0.9%	3.4	-0.8
COc1ccc(-c2ccc(-c3cc(=O)oc4cc(OC)c(OC)c(OC)c34)cc2)cc1OC	2.7	0.0%	-5.3	34.1*
Cc1ccc(CNC(=O)c2cn(C3CCCCC3)c(=O)c3c2c2ccccc2n3C)o1	-75.2*	6.8%	-19.9	-1.5
O=C(c1ccco1)N1CCN(Cc2cccc(F)c2)CC1	-29.8	0.1%	14.4	35.8*
Cn1cc(-c2cc3n(n2)CCC(=O)N3CCCC(=O)NCc2ccccc2Cl)c2ccccc21	.	.	.	-13.8
CCN(CC)CCCNC(=O)c1cc2c(Cl)nc3ccccc3c2s1	-53.6*	-0.1%	21.2	-27.6
Cc1ccc(-n2c(=O)cc(N3CCN(C(=O)c4ccco4)CC3)[nH]c2=O)cc1	-1.6	0.1%	7.1	-4.2
Cc1cc(C)c2sc(N(Cc3cccnc3)C(=O)CCS(=O)(=O)c3ccccc3)nc2c1	.	.	.	3.4
COC(=O)c1cc(OC)c(OC)cc1NC(=O)c1c(-c2ccccc2Cl)noc1C	39.0	0.3%	-14.0	44.3*
CCCCCCSc1ccc(-c2nc3ccccn3c2NCCCC)cc1	82.1	0.0%	23.0	81.9*
O=C(NCc1ccc(Cl)cc1)C1(c2cccs2)CCOCC1	.	.	.	-1.3
COc1ccc2c(Sc3ccc(Cl)cc3)c(C(=O)NCCCN3CCCCC3)[nH]c2c1	.	.	.	-17.6
O=C(Nc1ccccc1)c1cccc2c(=O)c3c([nH]c12)CCCC3	.	.	.	6.5
CCN1CCN(c2cc(SC(C)C)nc(-c3ccc(OC)cc3)n2)CC1	-64.9*	0.4%	0.3	-23.2
COc1ccc(CCC(C)NCc2cc(OC)cc(OC)c2)cc1 (stereo unspecified)	12.7	0.3%	2.4	-5.8
O=C(/C=C/Sc1ccc(C(F)(F)F)cn1)c1ccccc1	-68.9*	-0.6%	12.6	-15.6
Cc1ccc(C(NC(=O)C2CCN(CCOc3ccc(Cl)cc3)CC2)c2ccccn2)cc1 (stereo unspecified)	-94.5*	.	.	-12.3
COC(=O)c1ccc(CN2CCCC(C(=O)c3ccccc3OC)C2)cc1 (stereo unspecified)	-51.3*	-0.4%	8.9	-25.2
Cc1cccc(OCC(=O)Nc2cccc3cccnc23)c1C	.	.	.	6.2
CCc1nc2c(OCc3ccc(C(F)(F)F)cc3)cccn2c1N(C)C(=O)c1ccc(C)cc1	-65.8*	.	.	-14.3
SMILES	DRD3 antagonist	B2AR arrestin	Giardia killer	DRD3 agonist
Cc1ccc(C(=O)c2cn(Cc3ccccc3C)c3nc(C)ccc3c2=O)cc1	.	.	.	2.3
CN[C@@H]1[C@@H](O)[C@@H](O[C@@H]2[C@@H](O)[C@H](OC3OC(CN)=CCC3N)[C@@H](N)C[C@H]2N)OC[C@]1(C)O (stereo partly specified)	.	.	.	-6.9
OCCN1CCN(CCCN2c3ccccc3Sc3ccc(C(F)(F)F)cc32)CC1	-96.1*	-0.3%	-11.7	-85.9
O=C(c1ccccc1)N1CCN(CC(O)COCC2CC=CCC2)CC1 (stereo unspecified)	?	0.1%	22.3	-2.8
CC1CCCN(C(=O)CSc2nnc3n(C4CCCC4)c(=O)c4ccccc4n23)C1 (stereo unspecified)	31.9	-0.9%	4.7	46.6*
Cc1ccc(NC(=O)c2ccc(NC(=O)N3CCSc4ncccc43)cc2)cc1Cl	.	.	.	5.1
CCCCC1=CC2=C(c3ccco3)C(=O)C(C)(OC(=O)c3ccc(OC)cc3)C(=O)C2=CN1CCCOC(C)C (stereo unspecified)	-83.0*	-0.4%	-4.9	-18.2
CCOC(=O)N1CCN(C(=O)c2cccc(S(=O)(=O)Nc3ccccc3Cl)c2)CC1	-1.0	-1.7%	-11.5	3.4
COc1ccc(NC(=O)c2cnc3sccn3c2=O)cc1	-52.5*	-0.3%	-18.4	4.8
